# From ChEMBL document CHEMBL1157539, “Thousands of chemical starting points for antimalarial lead identification” (Nature, 2010)
# Assays:
# Assay type in all cases: functional
# Plasmodium falciparum [1] = test: GSK_TCMDC: Inhibition of Plasmodium falciparum 3D7 in whole red blood cells, using parasite LDH activity as an index of growth. Test compounds present at 2uM
# Plasmodium falciparum [2] = test: GSK_TCMDC: Inhibition of Plasmodium falciparum Dd2 in whole red blood cells, using parasite LDH activity as an index of growth. Test compounds present at 2uM
# HepG2 = test: GSK_TCMDC: Percent inhibition of human HepG2 cell line. Test compounds present at 10uM.
SMILES,Inhibition (Plasmodium falciparum [1]),Inhibition (Plasmodium falciparum [2]),Inhibition (HepG2)
Cc1c(Cl)cccc1S(=O)(=O)Nc1ccc(CCN2CCC(N)CC2)cc1.Cl,90%,4%,23%
Nc1nc(N)c2c(n1)CCC(c1ccccc1)C2 (configuration not stated),93%,0%,55%
Cc1ccc2[nH]c([N-]C#N)nc2c1.[Na+],96%,0%,7%
CC(C)Nc1cc(C(=O)N[C@@H](Cc2ccccc2)[C@H](O)CNCc2cccc(C(F)(F)F)c2)c(F)c(N2CCCCS2(=O)=O)c1.O=CO,93%,78%,0%
O=C(Cn1c(CCc2cccc(F)c2F)nc(=O)c2ccccc21)N(CCCN1CCCC1)Cc1ccc(-c2ccc(C(F)(F)F)cc2)cc1.O=C(O)C(O)C(O)C(=O)O,100%,80%,54%
O=C(Nc1cccc(-c2nn3ccccc3c2-c2ccnc(Nc3cccc(-c4cnco4)c3)n2)c1)C1CCCCC1,95%,99%,71%
CN1CCN(CCCN(Cc2ccc(-c3cccc(CNC4CCCC4)c3)cc2)C(=O)/C=C/c2ccccc2)CC1.O=C(O)C(F)(F)F,100%,87%,36%
O=C(NCC1CCC(C(=O)NCCc2ccc(Cl)c(Cl)c2)CC1)c1ccc(O)c(-c2ccc(Cl)c(Cl)c2)c1 (configuration not stated),94%,12%,0%
O=C(O)C(F)(F)F.O=S(=O)(NC1CCN(c2ccnc3cc(Cl)ccc23)C1)c1ccc(F)cc1 (configuration not stated),98%,88%,3%
COc1nc2c(CCN3CCC(NCc4ccc5c(c4)NC(=O)CO5)CC3)c(Cl)cnc2cc1F.Cl,99%,21%,15%
NCCNS(=O)(=O)c1ccc(-c2ccnc3[nH]c(-c4ccncc4)cc23)cc1.O=C(O)C(F)(F)F,96%,95%,0%
CN1CCN(c2ccc(-c3cc(-c4ccncc4)c(-c4ccc(Cl)c(O)c4)o3)cc2)CC1.Cl,100%,98%,0%
Cc1ccc(NC(=O)c2ccc(CN3CCCN(Cc4cccc(O)c4)CC3)cc2)cc1.O=C(O)C(F)(F)F,90%,31%,39%
CCN(C(=O)c1ccc(NC(=O)c2cccs2)cc1)c1nc2c(C)cccc2s1,89%,85%,24%
O=C(COc1cnc2ccccc2n1)Nc1ccccc1Sc1ccc(Cl)cc1,100%,100%,6%
Cc1cc(NC(=O)c2cccs2)ccc1OC1CCN(Cc2ccccc2)CC1.O=C(O)C(F)(F)F,95%,91%,10%
O=C(/C=C/c1ccc(Cl)c(Cl)c1)N1CCN(C(=O)Nc2ccc(F)c(Cl)c2)CC1,97%,87%,19%
OC1=C2C(=Nc3ccccc3SC2c2ccccc2)c2ccccc21 (configuration not stated),86%,94%,5%
Cc1cc(F)ccc1Nc1nc(N(C)c2ccccc2)c2cc(OCCCN(C)C)ccc2n1,100%,49%,31%
Cc1cnc(Nc2ccccc2)nc1NCCC(=O)Nc1ccccc1.O=C(O)C(F)(F)F,89%,7%,10%
Cc1ccccc1CN1CCCN(Cc2ccc(C(=O)Nc3ccc(Cl)cc3)cc2)CC1.O=C(O)C(F)(F)F,93%,15%,48%
CN(C)Cc1ccc2cc(NC(=O)c3ccc(-c4ccc(Cl)cc4)cc3)ccc2n1.O=C(O)C(F)(F)F,86%,30%,60%
COc1ccc2nc3cc(Cl)ccc3c(NCCN3CCN(C)CC3)c2c1.Cl,100%,99%,29%
COc1ccc(-n2nc(C)cc2C(=O)NCc2ccc(-c3c(C)noc3C)cc2)cc1,100%,92%,3%
O=C(Nc1ccc(Cl)cc1)c1cc(Cl)cc2nc(C(F)(F)F)[nH]c12,100%,100%,87%
CS(=O)(=O)c1ccccc1CNC(=O)c1ccc(-c2cccc(-c3nc4cc(C(F)(F)F)ccc4[nH]3)c2)cc1,91%,4%,36%
CC(=O)Nc1ccc(Nc2ncc([N+](=O)[O-])c(Nc3ccccc3C(N)=O)n2)cc1.Cl,98%,97%,42%
c1ccc(CNc2nc(NCCc3c[nH]cn3)nc(N3CCCC4CCCCC43)n2)cc1 (configuration not stated),98%,100%,0%
Cc1cccc(C(=O)Nc2ccnc(N3CCC(N(C)Cc4cccc(C#N)c4)CC3)c2)c1.O=C(O)C(F)(F)F,100%,52%,5%
